The term AC50 denotes the concentration giving half of the maximal activity seen.

Molecules are shown by their SMILES. Calls of active or inactive are those of the source. Rule for the calls: active = hit-call score of the fitted dose curve at least 0.9, where 1 is the maximum; inactive = score below 0.9.

For four compounds, outcome and AC50 results are on record in PubChem BioAssay (EPA / NIEHS).

Read-out in assay [1]: Epidermal growth factor receptor (EGFR), EGFR (gene 1956)
The experiment in a line: BSK_hDFCGF_EGFR: BioMAP Diversity Plus: hDFCGF Assay for Epidermal growth factor receptor (EGFR) Biomarker Activity (AID 2283057). Conditions: primary human foreskin fibroblasts; actives raise or lower the signal. The procedure, abridged: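 EGFR levels by ELISA in human dermal fibroblast cultures, 24 h post-treatment, fitted bidirectionally versus DMSO. Parallel wells stained with sulforhodamine B to detect overt cytotoxicity.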

Read-out in assay [2]: Interleukin-8 (IL8), CXCL8 (gene 3576)
The experiment in a line: BSK_hDFCGF_IL8: BioMAP Diversity Plus: hDFCGF Assay for Interleukin-8 (IL8) Biomarker Activity (AID 2283058). To be noted: primary human foreskin fibroblasts; actives raise or lower the signal. In outline:
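Fibroblast monolayers (human foreskin, hDFCGF) received test chemical for 24 h before ELISA detection of IL-8; either increases or decreases relative to DMSO count as activity.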

Assay [3] can be described thus: BSK_hDFCGF_Proliferation: Cell Proliferation Assessment in the BioMAP Diversity Plus: hDFCGF Assay (AID 2283059).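 Note: curves fitted for both rise and fall of signal versus DMSO baseline.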 To be noted: primary human foreskin fibroblasts. The procedure, abridged: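 Steps: dose primary human dermal fibroblasts (foreskin); […] fix in 10% TCA; stain with 0.1% SRB; read 560 nm; fit gain or loss of signal against DMSO.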
Read-out in assay [4]: Macrophage colony-stimulating factor (MCSF), CSF1 (gene 1435)
Description: BSK_hDFCGF_MCSF: BioMAP Diversity Plus: hDFCGF Assay for Macrophage colony-stimulating factor (MCSF) Biomarker Activity (AID 2283060). To be noted: primary human foreskin fibroblasts; actives raise or lower the signal. The procedure, abridged: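 fibroblasts (human foreskin, primary), 24 h post-dose; M-CSF by ELISA; bidirectional fit, DMSO = baseline.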

Read-out in assay [5]: TIMP metallopeptidase inhibitor 1 (TIMP1), TIMP1 (gene 7076)
Description: BSK_hDFCGF_TIMP1: BioMAP Diversity Plus: hDFCGF Assay for TIMP metallopeptidase inhibitor 1 (TIMP1) Biomarker Activity (AID 2283062). Conditions: primary human foreskin fibroblasts; actives raise or lower the signal. In outline: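 Bidirectional curve fitting against DMSO baseline yielded this endpoint, based on ELISA detection of TIMP-1 in primary human foreskin fibroblasts exposed to compound for 24 h.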

Read-out in assay [6]: Monokine induced gamma interferon (MIG), CXCL9 (gene 4283)
Description: BSK_hDFCGF_MIG: BioMAP Diversity Plus: hDFCGF Assay for Monokine induced gamma interferon (MIG) Biomarker Activity (AID 2283063). To be noted: primary human foreskin fibroblasts; actives raise or lower the signal. The procedure, abridged: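 Endpoint derived by bidirectional fitting relative to DMSO; MIG quantified via ELISA in primary human foreskin fibroblasts harvested 24 h after dosing.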

Read-out in assay [7]: Matrix Metallopeptidase 1 (MMP1), MMP1 (gene 4312)
The experiment in a line: BSK_hDFCGF_MMP1: BioMAP Diversity Plus: hDFCGF Assay for Matrix Metallopeptidase 1 (MMP1) Biomarker Activity (AID 2283064). To be noted: primary human foreskin fibroblasts; actives raise or lower the signal. The procedure, abridged:
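MMP1 levels quantified by ELISA 24 h after dosing human dermal fibroblast cultures, with parallel SRB total-protein staining for overt cytotoxicity. Data fitted in both directions against DMSO baseline.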

Read-out in assay [8]: Plasminogen activator inhibitor-1 (PAI1), SERPINE1 (gene 5054)
The experiment in a line: BSK_hDFCGF_PAI1: BioMAP Diversity Plus: hDFCGF Assay for Plasminogen activator inhibitor-1 (PAI1) Biomarker Activity (AID 2283066). Conditions: primary human foreskin fibroblasts; actives raise or lower the signal. The procedure, abridged: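 PAI-1 levels in human dermal foreskin fibroblasts were quantified by ELISA 24 h after dosing, with gain or loss analysed against DMSO. Overt cytotoxicity was checked by sulforhodamine B total-protein staining in parallel cultures.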

Read-out in assay [9]: Intercellular Adhesion Molecule 1 (ICAM1), ICAM1 (gene 3383)
Description: BSK_KF3CT_ICAM1: BioMAP Diversity Plus: KF3CT Assay for Intercellular Adhesion Molecule 1 (ICAM1) Biomarker Activity (AID 2283067). Conditions: primary human keratinocytes with fibroblasts; actives raise or lower the signal. The procedure, abridged: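 Bidirectional curve fitting against a DMSO baseline was applied to ICAM-1 ELISA signal from primary human skin co-cultures harvested 24 h after treatment, with SRB staining of parallel wells for overt cytotoxicity.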

Read-out in assay [10]: Interferon-gamma inducible Protein 10 (IP10), CXCL10 (gene 3627)
Description: BSK_KF3CT_IP10: BioMAP Diversity Plus: KF3CT Assay for Interferon-gamma inducible Protein 10 (IP10) Biomarker Activity (AID 2283068). Conditions: primary human keratinocytes with fibroblasts; actives raise or lower the signal. In outline:
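KF3CT co-culture (keratinocytes + foreskin fibroblasts), 24 h compound, IP-10 by ELISA; bidirectional fit vs DMSO baseline.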

A short description of assay [11]: BSK_KF3CT_SRB: Viability Assessment in the BioMAP Diversity Plus: KF3CT Assay (AID 2283069).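 Note: read 24 h after compound addition.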 To be noted: primary human keratinocytes with fibroblasts. The procedure, abridged: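 Cytotoxicity was gauged by SRB staining (0.1% SRB, 10% TCA fixation, 560 nm) of parallel cultures at 24 h. The cells were primary human skin keratinocytes co-cultured with fibroblasts, and activity was fitted in both directions against DMSO.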

Read-out in assay [12]: Interleukin-1 alpha (IL1a), IL1A (gene 3552)
Description: BSK_KF3CT_IL1a: BioMAP Diversity Plus: KF3CT Assay for Interleukin-1 alpha (IL1a) Biomarker Activity (AID 2283070). Conditions: primary human keratinocytes with fibroblasts; actives raise or lower the signal. The procedure, abridged: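 IL-1a was detected by ELISA 24 h after chemical treatment of a co-culture of human skin keratinocytes and foreskin fibroblasts. Gain or loss of signal was fitted against the DMSO baseline.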

Read-out in assay [13]: TIMP metallopeptidase inhibitor 2 (TIMP2), TIMP2 (gene 7077)
The experiment in a line: BSK_KF3CT_TIMP2: BioMAP Diversity Plus: KF3CT Assay for TIMP metallopeptidase inhibitor 2 (TIMP2) Biomarker Activity (AID 2283071). To be noted: primary human keratinocytes with fibroblasts; actives raise or lower the signal. The procedure, abridged: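 TIMP-2 measured by ELISA at 24 h in human keratinocyte/fibroblast primary co-cultures exposed to chemicals. Both increases and decreases were fitted against DMSO. Parallel cultures were stained with SRB for total protein as an overt-cytotoxicity check.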

Read-out in assay [14]: Transforming growth factor beta 1 (TGFb1), TGFB1 (gene 7040)
Description: BSK_KF3CT_TGFb1: BioMAP Diversity Plus: KF3CT Assay for Transforming growth factor beta 1 (TGFb1) Biomarker Activity (AID 2283072). Conditions: primary human keratinocytes with fibroblasts; actives raise or lower the signal. In outline:
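ELISA quantifies TGF-b1 at 24 h post-dose in a primary human skin co-culture of keratinocytes and fibroblasts, with gain or loss judged against DMSO. Parallel SRB total-protein staining flags overt cytotoxicity.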

Read-out in assay [15]: C-C motif chemokine 2 (Homo sapiens) (UniProt P13500)
Description: BSK_KF3CT_MCP1: BioMAP Diversity Plus: KF3CT Assay for Monocyte Chemoattractant Protein 1 (MCP1/CCL2) Biomarker Activity (AID 2283073). To be noted: primary human keratinocytes with fibroblasts; actives raise or lower the signal. In outline:
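Biomarker MCP-1 is measured by ELISA in primary human keratinocytes co-cultured with foreskin fibroblasts, 24 h after chemical treatment; DMSO serves as the negative control and activity baseline.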

Read-out in assay [16]: Matrix Metallopeptidase 9 (MMP9), MMP9 (gene 4318)
Description: BSK_KF3CT_MMP9: BioMAP Diversity Plus: KF3CT Assay for Matrix Metallopeptidase 9 (MMP9) Biomarker Activity (AID 2283074).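 For AC50: MMP9 protein level quantified by ELISA in the co-culture.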 Conditions: primary human keratinocytes with fibroblasts; actives raise or lower the signal. The procedure, abridged: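 MMP-9 quantified by ELISA after 24 h chemical treatment of primary human skin keratinocyte/fibroblast co-cultures; gain or loss fitted against DMSO, with parallel SRB staining (0.1% SRB, 560 nm) for overt cytotoxicity.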

Read-out in assay [17]: urokinase plasminogen activator (uPA), PLAU (gene 5328)
Description: BSK_KF3CT_uPA: BioMAP Diversity Plus: KF3CT Assay for urokinase plasminogen activator (uPA) Biomarker Activity (AID 2283075). To be noted: primary human keratinocytes with fibroblasts; actives raise or lower the signal. The procedure, abridged: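 ELISA read-out of uPA 24 h after dosing human skin keratinocytes co-cultured with foreskin fibroblasts. Signal change fitted both ways relative to DMSO; sulforhodamine B on parallel cultures marks overt cytotoxicity.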

Read-out in another assay: CD40, CD40 (gene 958)
Description: BSK_LPS_CD40: BioMAP Diversity Plus: LPS Assay for CD40 Biomarker Activity (AID 2283076). To be noted: primary human HUVEC with PBMC; actives raise or lower the signal. In outline: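 Using a multiplexed primary human co-culture (umbilical vein endothelium plus PBMC), CD40 was read by ELISA 24 h after dosing, with cytotoxicity tracked by sulforhodamine B staining of parallel cultures and activity fitted bidirectionally versus DMSO.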

Assay [18] can be described thus: BSK_hDFCGF_SRB: Viability Assessment in the BioMAP Diversity Plus: hDFCGF Assay (AID 2283061).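 Note: cells exposed to compound for 24 h before the read.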 To be noted: primary human foreskin fibroblasts. The procedure, abridged: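 SRB-based viability read on primary human skin fibroblasts at 24 h: TCA fixation, 0.1% dye, 560 nm. Gain or loss of signal is fitted against the DMSO negative control.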
Read-out in assay [19]: Vascular cell adhesion molecule 1 (VCAM1), VCAM1 (gene 7412)
The experiment in a line: BSK_hDFCGF_VCAM1: BioMAP Diversity Plus: hDFCGF Assay for Vascular cell adhesion molecule 1 (VCAM1) Biomarker Activity (AID 2283065).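 Note: VCAM-1 protein level quantified by ELISA after 24 h chemical exposure.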 To be noted: primary human foreskin fibroblasts; actives raise or lower the signal. The procedure, abridged:
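Measured after 24 h chemical treatment of primary human skin fibroblasts, VCAM-1 was detected by ELISA and concentration-response analysed in both directions versus DMSO vehicle.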

Regarding `O=C(O)c1cccnc1`, the outcome in assay [1], in [2], in assay [3], in assay [4], in [5] and in [6] was inactive. Further, the result in assay [7], in [8], in assay [9], in [10], in assay [11] and in assay [12] was inactive. Further, the outcome in assay [13] was “inactive”; in assay [14] it was “inactive”; in assay [15], “inactive”; in [16], “inactive”; in [17], “inactive”; with CD40, CD40 (gene 958), “inactive”.
For `C=CCc1ccc(OC)c(OC)c1`, the result in assay [1], in assay [2], in assay [3], in [4], in assay [5] and in assay [6] was inactive. Moreover, the outcome in [7], in assay [8], in assay [9], in [10], in assay [11] and in assay [12] was inactive. Further, the outcome in assay [14] is “inactive”; in [15], “inactive”; in assay [16], “inactive”; in assay [17], “inactive”; with CD40, CD40 (gene 958), “inactive”.
For the compound `CN(C)CCCN(C)CCCN(C)C`, the outcome in assay [1], in [2], in [3], in assay [4], in assay [5] and in assay [6] was inactive. The result in [7], in assay [8], in assay [9], in assay [10], in assay [11] and in assay [12] was inactive. The outcome in assay [13], in [14], in assay [15], in [16] and in [17] was inactive.
`CN(C)CCCN1c2ccccc2Sc2ccc(Cl)cc21`: the half-maximal activity concentration (AC50) in [2] was 31.4 µM (active); in [3], 16.6 µM (active); in [4], 22.1 µM (active); in assay [18], 31.9 µM (active); in assay [6], 31.1 µM (active); in assay [7], 31.5 µM (active). In addition, the AC50 was 24.7 µM (active) in assay [19]; 31.9 µM (active) in assay [8]; 35.4 µM (active) in assay [9]; 30.8 µM (active) in [10]; 31.6 µM (active) in assay [11]; 31 µM (active) in assay [12]. In addition, the AC50 is 33.2 µM (active) in [14]; 31.6 µM (active) in [16]; 30.3 µM (active) in assay [17]; 25.3 µM (active) with CD40, CD40 (gene 958). Besides, the outcome in assay [13] and in assay [15] was inactive.
